Only some compounds are listed: those with a hit (about 1.8% of all), similar ones and a draw of the others.
LANA-H2A inh = blocks KSHV LANA binding to histone H2A/H2B; hit rate 0.6% among 320,000; Q9QR71; cell-free LANA-H2A/H2B peptide, fluorescence polarization; inhibition, % (test concentration not listed); in the data active means inhibition mostly above about 10%, no sharp cut-off; inactive means mostly below about 6.7%
PKD1 inh = blocks activity of human protein kinase D1 | Q15139 | PKD1 kinase fluorescence polarization assay | inhibition, % (test concentration not listed) | hit rate 0.056% among 200,000
VLA-4 inh = inhibition in a human VLA-4 binding assay. P13612. VLA-4 expressing cells, ligand binding flow cytometry. inhibition, % (about 7 µM as worked out from the volumes in the protocol). hit rate 0.2% among 330,000. AID 2557
Pemphigus Ab inh = human desmoglein-3 autoantibody binding inhibition | P32926 | DSG3-coupled beads, scFv-anti-DSG3-GFP binding, flow cytometry; active compounds read low | binding (percent of control), % at 10 µM | hit rate 0.48% among 310,000 | AID 588358;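 active means binding more than 3 SD below its plate's average and above zero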;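 further: hits lower antibody fragment binding to DSG3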
GRK2 aptamer HTS = blocks RNA aptamer binding to human GRK2 | hit rate 0.59% among 330,000 | P25098 | bead flow cytometry, FAM-aptamer displacement from GRK2 | inhibition of aptamer binding, % at 10 µM;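 active means inhibition of aptamer binding above 40%, roughly 3 SD of noise, on plates passing a quality check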;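 further: median bead fluorescence of bound FAM aptamer so fluorescent compounds give negative values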
HDAC3 inh = human HDAC3 inhibition | inhibition, % at 8.3 µM | O15379 | hit rate 0.15% among 320,000 | AID 2718 | recombinant HDAC3, fluorogenic peptide/trypsin coupled, fluorescence; in the data active means inhibition above about 26%, passing the limit was not always enough
Target sequence (O15379 whole entry, looked up): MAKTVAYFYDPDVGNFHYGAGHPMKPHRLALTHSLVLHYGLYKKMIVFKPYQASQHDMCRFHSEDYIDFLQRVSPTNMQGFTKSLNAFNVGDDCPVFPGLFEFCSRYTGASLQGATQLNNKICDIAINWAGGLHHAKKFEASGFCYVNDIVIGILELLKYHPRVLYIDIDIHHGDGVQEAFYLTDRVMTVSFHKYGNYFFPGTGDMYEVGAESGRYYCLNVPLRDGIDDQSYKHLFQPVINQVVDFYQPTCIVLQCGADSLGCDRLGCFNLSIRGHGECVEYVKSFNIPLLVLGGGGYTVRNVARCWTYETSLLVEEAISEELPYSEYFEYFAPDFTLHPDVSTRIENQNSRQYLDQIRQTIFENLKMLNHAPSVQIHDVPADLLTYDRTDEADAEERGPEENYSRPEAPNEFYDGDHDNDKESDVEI
GRK2 CP1 = human GRK2 inhibition confirmation, cherry pick 1. shares compounds with GRK2 aptamer HTS. bead-bound GRK2, FAM-aptamer displacement, flow cytometry. aptamer displacement, % at 10 µM. hit rate 4% among 2,000. AID 504451;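 active means aptamer displacement above 40%, near three times the noise of non-fluorescent compounds, on plates passing quality checks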;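 further: negative values mostly reflect intrinsic compound fluorescence rather than true enhancement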
Aptamer quench SP = aptamer fluorescence quenching in GRK2 counter-screen. shares compounds with GRK2 aptamer HTS. Carboxyfluorescein RNA aptamer on beads, flow cytometry quenching; active compounds read low. fluorescence response (% of DMSO), % at 10 µM. 2,000 tested, under 10 active. AID 504580;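 active means compounds that quench the bead-bound fluorescent RNA probe, cutting fluorescence to under half of the solvent control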;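 further: counterscreen run without GRK2 so only probe quenching by compound is measured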
GRK2 CP2 = confirmation of human GRK2 inhibitors binding RNA aptamer site; shares compounds with GRK2 aptamer HTS; bead-bound GRK2, FAM-aptamer displacement, flow cytometry; inhibition of aptamer binding, % at 10 µM; 360 tested, under 10 active;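 active means inhibition of aptamer binding above 40%, about triple the noise seen with nonglowing compounds, on plates passing quality control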;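 further: negative values mostly come from compounds that fluoresce themselves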
FAM quench SP = counter-screen for GRK2 binding hits: quenchers of fluorescent RNA aptamer; fluorescence response vs DMSO, % at 10 µM; carboxyfluorescein RNA aptamer beads, flow cytometry quenching; active compounds read low; shares compounds with GRK2 aptamer HTS; AID 588494; 360 tested, under 10 active;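 active means response vs DMSO under 50%, meaning signal dropped by over half, treated as fluorescence quencher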;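 further: labelled aptamer on streptavidin beads without GRK2 as a quench counter-screen; 100% = bead fluorescence of DMSO wells and lower means quenching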
Starred values were filed as active, the others as inactive. Unless noted, no stated cut-off is given here; in the data, active means inhibition above about 50%; inactive means the rest.

What do the screens show for `c1coc(-c2nnc(-c3ccco3)nn2)c1`?
LANA-H2A inh: 4; VLA-4 inh: 12; Pemphigus Ab inh: 97; GRK2 aptamer HTS: 88*; HDAC3 inh: 11; GRK2 CP1: 6; Aptamer quench SP: 103

What do the screens show for `Cc1cc(NC(=O)CSc2nc3c(c(-c4cccnc4)c2C#N)CCC3)no1`?
LANA-H2A inh: -2; PKD1 inh: -4; VLA-4 inh: 1; Pemphigus Ab inh: 97; GRK2 aptamer HTS: 77*; HDAC3 inh: 3; GRK2 CP1: 1; Aptamer quench SP: 90

How did CCn1c(SCC(=O)N2CCCC2)nnc1-c1ccco1 do in these assays?
LANA-H2A inh: 0; VLA-4 inh: 5; Pemphigus Ab inh: 96; GRK2 aptamer HTS: 47*; HDAC3 inh: 0; GRK2 CP1: 3; Aptamer quench SP: 95

Results for CCCc1cc(=O)[nH]c(SCC(=O)c2c[nH]c3ccccc23)n1 ?
LANA-H2A inh: 1; PKD1 inh: -7; VLA-4 inh: -21; Pemphigus Ab inh: 116; GRK2 aptamer HTS: 59*; HDAC3 inh: 2; GRK2 CP1: -2; Aptamer quench SP: 116

What do the screens show for `COc1ccc(CCNCc2ccc(OCc3ccccc3)cc2)cc1`?
LANA-H2A inh: 1; VLA-4 inh: 11; Pemphigus Ab inh: 95; GRK2 aptamer HTS: 58*; HDAC3 inh: 3; GRK2 CP1: -8; Aptamer quench SP: 98

What do the screens show for `O=C(NCc1ccncc1)c1cccc(Cn2cc(Br)cn2)c1`?
LANA-H2A inh: 1; PKD1 inh: -12; VLA-4 inh: 16; Pemphigus Ab inh: 93; GRK2 aptamer HTS: 0; HDAC3 inh: 1; GRK2 CP1: 4; Aptamer quench SP: 98

How did O=[N+]([O-])c1cccnc1N1CCN(c2ccccc2F)CC1 do in these assays?
LANA-H2A inh: -6; PKD1 inh: -1; VLA-4 inh: 4; GRK2 aptamer HTS: 46*; HDAC3 inh: -5; GRK2 CP1: -3; Aptamer quench SP: 100

Results for COc1ccccc1N1CCN(C(=O)CN(C2CCCCC2)S(C)(=O)=O)CC1 ?
LANA-H2A inh: -3; PKD1 inh: -5; VLA-4 inh: -2; Pemphigus Ab inh: 112; GRK2 aptamer HTS: 47*; HDAC3 inh: 0; GRK2 CP1: 1; Aptamer quench SP: 98

How did C=CCNC(=O)/C(=C/c1cccc([N+](=O)[O-])c1)NC(=O)c1ccccc1 do in these assays?
LANA-H2A inh: -1; PKD1 inh: 3; VLA-4 inh: -22; Pemphigus Ab inh: 103; GRK2 aptamer HTS: 46*; HDAC3 inh: 0; GRK2 CP1: 0; Aptamer quench SP: 97

Results for O=C1c2cc3c(cc2CCC1c1ccc2c(c1)OCO2)OCO3 (stereo unspecified) ?
Pemphigus Ab inh: 102

How did CCOCc1cnc(C)nc1NCC(=O)c1c(C)[nH]c2ccccc12 do in these assays?
LANA-H2A inh: 0; PKD1 inh: -6; VLA-4 inh: 1; Pemphigus Ab inh: 94; GRK2 aptamer HTS: 56*; HDAC3 inh: 9; GRK2 CP1: -1; Aptamer quench SP: 100

Results for COc1ccc(-c2ccc3c(c2)c(-c2cccs2)c(-c2cc(OC)cc(OC)c2)n3C)cc1 ?
LANA-H2A inh: 11; VLA-4 inh: 33; Pemphigus Ab inh: 100; GRK2 aptamer HTS: 1; HDAC3 inh: 6
